Only some compounds are listed: those with a hit (about 2.5% of all), similar ones and a draw of the others.
Apoferritin bind: qHTS Assay for Identification of Novel General Anesthetics | actives 0.074% (n = 350,000) | Potency, µM (doses to about 77.5 µM), usual class: inhibitors | apoferritin/1-aminoanthracene competitive binding, fluorescence | AID 485281, 2010 | Ferritin light chain (Equus caballus), P02791; active means well fitted inhibition curve with a large enough effect; inconclusive means small, poorly fitted or top-dose-only effect; inactive means no such curve, though single readings can be large or run the other way; further: nearly all actives have a fitted effect of over 20% in size
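Probe: 1-aminoanthracene (50% saturated, PBS). Protein: horse-spleen apoferritin, 10 uM. Incubation: 10 min, room temperature. Detection: 380 nm excitation, 535 nm emission. Analysis: normalized response, four-parameter Hill.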
D2 ag-1: Beta-Arrestin HTS for Positive Allosteric Modulators of the Human D2 Dopamine Receptor: Agonists; actives 0.084% (n = 360,000); activation, % (no concentration beside the values); DiscoveRx PathHunter D2 beta-arrestin, luminescence, 90 min; 100% = 57 uM dopamine signal; D(2) dopamine receptor (Homo sapiens), P14416; in the data active means activation above about 40%; inconclusive means between about 15% and that limit
Target sequence (P14416 whole entry, looked up): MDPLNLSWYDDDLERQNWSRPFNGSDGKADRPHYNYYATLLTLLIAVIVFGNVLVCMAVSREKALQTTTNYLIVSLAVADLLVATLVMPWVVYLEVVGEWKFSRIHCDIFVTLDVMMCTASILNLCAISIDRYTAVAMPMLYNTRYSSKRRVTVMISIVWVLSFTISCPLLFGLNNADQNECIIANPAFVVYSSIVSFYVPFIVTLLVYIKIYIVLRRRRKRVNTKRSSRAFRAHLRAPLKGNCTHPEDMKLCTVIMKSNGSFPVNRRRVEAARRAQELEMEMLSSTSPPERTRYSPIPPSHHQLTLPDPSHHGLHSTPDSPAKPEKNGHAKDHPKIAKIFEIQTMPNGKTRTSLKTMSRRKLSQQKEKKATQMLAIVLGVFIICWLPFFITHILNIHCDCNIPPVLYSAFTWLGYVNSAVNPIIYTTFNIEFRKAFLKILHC
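Agonist mode: compounds alone added to overnight-plated D2 PathHunter cells for 90 min at 37 C, with 57 uM final dopamine (EC100) defining full response. Beta-arrestin recruitment detected by chemiluminescent reagent, read after 1 h at ambient temperature.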
D2 ag-2: HTS Assay for Allosteric Agonists of the Human D2 Dopamine Receptor: Primary Screen for Agonists | actives 0.53% (n = 340,000) | HEK293 T-REx D2 cells, calcium flux agonist mode | activation, % at 2 µM | D(2) dopamine receptor (Homo sapiens), P14416;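 active means activation over 3 SD above normal in the single-dose calcium agonist read, cut at about 30% in these data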
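Calcium-flux readout, 1 cycle/sec over 180 s following compound pin transfer, in inducible HEK293 Trex D2 cells (force-coupled); dopamine controls included. Positive calcium responses during this window marked compounds as potential agonists.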
D2 PAM-1: Beta-Arrestin HTS for Positive Allosteric Modulators of the Human D2 Dopamine Receptor: Potentiators; D(2) dopamine receptor (Homo sapiens), P14416; DiscoveRx D2 beta-arrestin cells, luminescence, 90 min; 100% = 57 uM dopamine signal; potentiation, % (no concentration beside the values); actives 0.23% (n = 360,000); AID 624464, 2012; in the data active means potentiation above about 50%; inconclusive means mostly about 30% to 49%
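PathHunter beta-arrestin assay in DiscoveRx D2 cells. Compounds were added with an EC20 of dopamine (50 nM final) for 90 min at 37 deg C. Luminescence was read 1 h after detection reagent, with 57 uM dopamine as the EC100 control.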
D2 PAM-2: HTS Assay for Positive Allosteric Modulators of the Human D2 Dopamine Receptor: Primary Screen for Potentiators; D(2) dopamine receptor (Homo sapiens), P14416; HEK293 T-REx D2, calcium flux, EC20 dopamine potentiation; potentiation, % at 10 µM; actives 0.34% (n = 340,000);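 active means potentiation over 3 SD above the plate norm, cut at about 30% in these data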
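Potentiation of an EC20 dopamine calcium response measured kinetically over 180 s, after a preceding 180 s compound-only read flagging agonists. Cells: inducible Hek293 Trex D2 line, 4000/well, cultured overnight at 30 C before dye loading.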
D2 antag: HTS Assay for Allosteric Antagonists of the Human D2 Dopamine Receptor: Primary Screen for Antagonists; D(2) dopamine receptor (Homo sapiens), P14416; HEK293 TREx D2 cells, calcium flux, dopamine EC80; inhibition, % at 10 µM; actives 2% (n = 340,000); AID 485344, 2010; in the data active means inhibition above about 30%; inactive means below that, where a call was filed
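Dopamine at EC80 is the agonist stimulus; test compounds precede it by 180 s. Calcium flux read kinetically in a force-coupled, inducible HEK293 T-REx D2 cell line.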
Large screens that a line does not name were inactive; ! = not active in a repeat.

CC(=O)c1ccc(N2CCN(CC(O)COC(c3ccccc3)c3ccccc3)CC2)cc1 (stereo unspecified)	D2 PAM-2 37
O=C1CCSc2ccc(Cl)cc2N1Cc1cccc(Cl)c1	D2 antag 33
COC(=O)NNC(=O)c1ccc(Cl)cc1Cl	none
O=C(Cc1ccccc1)NNC1=NS(=O)(=O)c2ccccc21	none
Clc1ccc(SCc2csc(N3CCOCC3)n2)cc1	none
O=C(Nc1nc2cc3c(cc2s1)OCCO3)c1ccc([N+](=O)[O-])o1	D2 antag 37.1
Cc1cc(/C(N)=N/OC(=O)c2cccc(Cl)c2)no1	D2 antag 50
Cc1nn(-c2ncc(C(F)(F)F)cc2Cl)c(=O)n1-c1ccccc1Cl	none
O=C(COC(=O)c1ccc(F)cc1F)NC1CC1	D2 antag 31
Cc1nn(-c2ccccc2)c(Cl)c1C(=O)NCc1cccs1	D2 antag 44
Cc1ccc(SCCOCCN2CCc3ccccc3C2)cc1	D2 antag 75
CCc1ccc(N(C(C)=O)C2C=CS(=O)(=O)C2)cc1 (stereo unspecified)	D2 antag 37.2
Cc1ccc(C(=O)NCCNc2nc3cc(C)c(C)cc3cc2C)cc1	none
COc1cccc(NC(=S)N(CCCN2CCC(C)CC2)Cc2cccs2)c1	D2 antag 59.1
O=C(CSCc1ccc([N+](=O)[O-])cc1)NN=C1CCCCCC1	Apoferritin bind inconclusive, D2 PAM-2 35
COc1cccc(Nc2nc(CC(C)=O)ns2)c1	D2 antag 33
FC(F)(F)c1cccc(N2CCN(Cc3ccoc3)CC2)c1	D2 antag 103
OC(COc1ccccc1)CN1CCCC1 (stereo unspecified)	none
CCc1cccc2c(C(=O)C(NC(C)CC)c3ccccc3)c[nH]c12 (stereo unspecified)	Apoferritin bind inconclusive
CCN(CC(=O)Nc1c(F)cccc1F)C(=O)/C=C/c1cn(Cc2ccccc2)nc1-c1cccnc1	D2 antag 32
O=C(CN1CCc2ccccc2C1)Nc1ccc(F)cc1	none
CN(C)c1ccc(N=Nc2nccs2)cc1	none (no result: Apoferritin bind, D2 ag-2, D2 PAM-2, D2 antag)
COc1ccc(NC(=O)NNC(=O)CCc2ccc(O)c(O)c2)cc1OC	D2 ag-2 39.0
CC(C)CN=C(NS(=O)(=O)c1ccccc1)C(Cl)(Cl)Cl	D2 PAM-1 77.3
Cc1ccc(C(=O)O/N=C(\N)Cc2ccc([N+](=O)[O-])cc2)c(Cl)c1	D2 ag-1 inconclusive
CCOC(=O)c1c(C)[nH]c(O)c1C=Nc1ccccc1	none (no result: D2 ag-2, D2 PAM-2, D2 antag)
COc1ccc(S(=O)(=O)NCCOc2ccccc2)cc1-n1cnnn1	none (no result: D2 ag-2, D2 PAM-2, D2 antag)
C=CCn1c(SCc2cc(=O)n3ccsc3n2)nc2sc(C)c(C)c2c1=O	D2 PAM-2 36.0
O=C(c1ccccc1)N1CCN(C(=O)c2ccccc2)CC1	none
CCCc1nc2ccc(NC(=O)c3ccco3)cc2c(=O)n1Cc1ccc(Cl)cc1	D2 PAM-2 45.2
Cc1cccc(NC(=O)C[n+]2ccccc2)c1	none
Cc1ccc(C)c(C(=O)O/N=C(\N)c2ccc(Br)cc2)c1	D2 PAM-1 57

Assay outcomes as filed in PubChem BioAssay.
